Compound activity: PubChem, several laboratories
MEKK2mut PB1 HTS: MEK5 binding signal on mutant MEKK2 PB1, primary screen, biochemical, multiplex bead flow cytometry, Alexa488-MEK5; Alexa488-MEK5 binding to MEKK2 mutant; percent response, % at 10 µM; 290,000 tested, 0.35% active; AID 1530, 2009; in the data active = percent response above about 24%, passing the limit was not always enough
CRFR2-BP antag: antagonists of CRF-BP/CRF-R2 complex, primary screen, cell-based, HEK293, calcium dye fluorescence, uHTS; inhibition, % at 11.8 µM; CRF-induced calcium fluorescence; 350,000 tested, 0.59% active; AID 588475, 2011;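 active = inhibition of the ligand-induced calcium signal above about 50% at the single tested concentration, limit read from the data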
MEKK3 PB1 HTS: modulators of MEKK3-MEK5 PB1 binding, primary screen, biochemical, wildtype MEKK3, multiplex bead flow cytometry, Alexa488-MEK5 | Mitogen-activated protein kinase kinase kinase 3 (Homo sapiens), Q99759 | 290,000 tested, 1.4% active | bead-based flow cytometry, Alexa488-MEK5 binding to MEKK3; actives lie on both sides; 0 = blocked by unlabeled MEK5, 100 = vehicle | binding response (% of control), % at 10 µM;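 active = binding response more than 3 SD above or below the average of its plate-row segment, actives on both sides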;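 note: Alexa488 bead fluorescence after subtracting the streptavidin-only scavenger bead signal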
MEKK2wt PB1 HTS: modulators of MEK5 binding to wildtype MEKK2, primary screen, biochemical, multiplex bead flow cytometry, Alexa488-MEK5 | Mitogen-activated protein kinase kinase kinase 2 (Homo sapiens), Q9Y2U5 | Alexa488-MEK5 binding to MEKK2 WT; actives lie on both sides | binding response (% of control), % at 10 µM | 290,000 tested, 1.1% active; in the data active = binding response below about 67% or above about 130%
CRFR2-BP ag: agonists of CRF-BP/CRF-R2 complex, primary screen, cell-based, HEK293, calcium dye fluorescence, uHTS; CRF-binding protein / CRF receptor 2 complex (human); calcium dye fluorescence (FLIPR); percent of saturating CRF peptide response; 350,000 tested, 0.46% active; AID 588473, 2011; activation, % at 13.2 µM;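 active = activation of at least 50%, plus an integration ratio under a set limit after plate pattern correction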
ABCB6 inh 2: ABCB6 transporter inhibitors, primary screen, K562-ABCB6 cells, flow cytometry, MLPCN library. ATP-binding cassette sub-family B member 6 (Homo sapiens), Q9NP58. K562-ABCB6 porphyrin accumulation, 1 h; hits give low values. fluorescence ratio to DMSO, % at 10 µM. 360,000 tested, 0.19% active. AID 602162, 2011;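 active = fluorescence ratio to DMSO below 75%, the collection mean minus 3 SD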;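 note: signal is porphyrin accumulated inside mitochondria; lower ratio means ABCB6 inhibition with less porphyrin fluorescence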
Target sequence (Q9NP58 whole entry, looked up): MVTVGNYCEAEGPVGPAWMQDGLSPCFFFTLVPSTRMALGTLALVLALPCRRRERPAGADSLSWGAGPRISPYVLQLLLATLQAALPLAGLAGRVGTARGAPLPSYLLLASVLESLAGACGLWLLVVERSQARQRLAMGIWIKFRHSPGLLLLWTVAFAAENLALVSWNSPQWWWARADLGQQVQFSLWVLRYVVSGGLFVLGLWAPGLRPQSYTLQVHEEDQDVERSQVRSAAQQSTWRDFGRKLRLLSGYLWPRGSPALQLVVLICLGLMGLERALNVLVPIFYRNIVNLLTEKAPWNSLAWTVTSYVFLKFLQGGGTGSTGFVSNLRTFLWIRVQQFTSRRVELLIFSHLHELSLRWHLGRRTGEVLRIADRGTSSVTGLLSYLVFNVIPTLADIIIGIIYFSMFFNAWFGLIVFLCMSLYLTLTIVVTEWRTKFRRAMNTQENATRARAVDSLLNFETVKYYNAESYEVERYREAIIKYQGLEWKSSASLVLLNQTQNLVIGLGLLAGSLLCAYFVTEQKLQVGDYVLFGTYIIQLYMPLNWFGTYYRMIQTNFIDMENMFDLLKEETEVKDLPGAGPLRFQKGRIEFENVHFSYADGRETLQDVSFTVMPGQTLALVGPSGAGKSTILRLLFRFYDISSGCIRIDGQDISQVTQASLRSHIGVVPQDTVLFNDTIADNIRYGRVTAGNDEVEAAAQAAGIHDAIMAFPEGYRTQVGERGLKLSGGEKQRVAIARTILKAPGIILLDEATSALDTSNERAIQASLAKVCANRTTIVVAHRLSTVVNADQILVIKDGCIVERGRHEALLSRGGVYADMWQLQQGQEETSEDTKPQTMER
A number is an active result; – = inactive; · = not tested or not shown. Sampled rows, rich in hits. Any-hit rate of the full collection: about 2.9%.

SMILES	MEKK2mut PB1 HTS	CRFR2-BP antag	MEKK3 PB1 HTS	MEKK2wt PB1 HTS	CRFR2-BP ag	ABCB6 inh 2
Cc1ccc2nc(N(CCCN(C)C)C(=O)c3ccc(S(=O)(=O)N4CCCCCC4)cc3)sc2c1	28.0	–	–	171.0	–	–
COc1ccc(OC)c(S(=O)(=O)NC(=O)C2(C)CCN2C(=O)Cc2ccccc2)c1 (stereo not drawn)	·	·	·	·	·	–
C/C(=N\NC(=O)c1ccc(O)cc1)c1ccc2c(c1)OCCO2	·	–	·	·	–	–
COCCSc1nnc(NC(=O)c2ccc([N+](=O)[O-])cc2)s1	–	–	–	–	–	–
COC(=O)c1ccc(NC(=O)CN2C(=O)c3ccccc3S2(=O)=O)cc1	–	–	–	–	–	–
COCCN(C(=O)c1csnn1)C(C(=O)NC1CCCC1)c1ccccc1F (stereo not drawn)	–	–	–	–	–	–
O=C(Nc1cccc(Cl)c1)C1C2C=CC3(O2)C1C(=O)N(CCCN1CCCCC1)C3C(=O)NC1CCCCC1 (stereo not drawn)	–	–	–	–	–	–
COc1ccc(OC)c(NC(=O)COC(=O)[C@H](Cc2ccccc2)NC(=O)c2ccco2)c1	·	–	·	·	–	–
Cc1cc(C)c(C#N)c(SCC(O)COc2ccc(Br)cc2)n1 (stereo not drawn)	–	–	–	–	–	–
COc1ccc(C)cc1NC(=O)C1CC(=O)N(CCc2ccc(F)cc2)C1 (stereo not drawn)	·	–	·	·	–	–
Cc1nc2ccccc2n1CC(O)COC1CCCCC1 (stereo not drawn)	–	53	–	–	–	–
COc1ccc(-c2cc(=O)c3c(O)c(OC)c(OC)c(OC)c3o2)cc1	·	–	·	·	–	–
O=c1c(Br)ccc(Br)cc1Br	·	–	·	·	–	19
Cc1nn(C)cc1NC(=O)CC12CC3CC(CC(C3)C1)C2	–	–	141	–	–	–
CC(/C=C/c1ccccc1)=N/NC(=O)CNC(=O)c1ccc2c(c1)OCO2	·	72	·	·	–	–
CCOC(=O)c1cc(C#N)c(SC)nc1-c1ccccc1	–	–	–	–	–	–
Cc1[nH]c2ccccc2c1C(=O)CN1CCCCC1C (stereo not drawn)	–	–	–	–	74	–
CCN(CC)c1ccc(/C=C2\CCC(/C=N/NC(=O)c3ccc(=O)n(C)c3)=C2N2CCOCC2)cc1	–	–	–	–	96	–
CCC1CCCCN1CC(=O)c1c(C)[nH]c2ccccc12 (stereo not drawn)	–	–	–	–	107	–
COc1ccc(N2CCN(C(=O)C(=O)c3cn(CC(=O)N4CCCCCC4)c4ccccc34)CC2)cc1	–	–	–	-5.0	–	–
O=c1c(Cl)c(N2CCNCC2)cnn1C12CC3CC(CC(C3)C1)C2	–	–	–	–	–	–
N#C/C(=C\c1ccc(O)c(O)c1)C(=O)NCCc1ccccc1	·	–	·	·	–	–
CCOC(=O)c1cc(-c2ccccc2)n(CCC(=O)N2CCN(c3ccccc3OC)CC2)c1C	–	–	–	–	–	–
COc1ccc(C(=O)OCC(=O)N(C)C2CCS(=O)(=O)C2)cc1S(=O)(=O)N(C)Cc1ccccc1 (stereo not drawn)	·	109	·	·	–	–
Cc1noc(NS(=O)(=O)c2ccc(NC(=O)CS(=O)(=O)c3ccccc3)cc2)c1C	–	59.7	–	–	–	–
SMILES	MEKK2mut PB1 HTS	CRFR2-BP antag	MEKK3 PB1 HTS	MEKK2wt PB1 HTS	CRFR2-BP ag	ABCB6 inh 2
CN(C)NC(=S)Nc1ccc2nc(-c3ccccn3)c(-c3ccccn3)nc2c1	–	–	–	–	59.0	–
C=C(C)Cn1c(=O)c2c(nc3n2CC(C)CN3Cc2ccccc2)n(C)c1=O (stereo not drawn)	–	88	–	–	–	–
Cc1nn(Cc2ccccc2)c(Cl)c1/C=N/NC(=O)c1cccnc1	–	–	–	–	–	–
CCCCN1/C(=C/c2ccc3ccccc3[n+]2CC)Sc2ccccc21	–	–	–	–	128	–
COc1ccc(C(=O)C=Cc2ccc3c(c2)OCO3)cc1OC	·	–	·	·	–	–
COc1ccc(/C=N/OCC(=O)N=Nc2c(O)[nH]c3ccc(Br)cc23)cc1	–	55	–	–	–	–
COc1cc(NS(=O)(=O)c2ccc(NC(C)=O)cc2)nc(OC)n1	–	–	–	–	–	–
CCC(=O)N1N=C(c2cccs2)CC1c1ccco1 (stereo not drawn)	–	–	–	13.0	–	–
COc1ccc(S(=O)(=O)N(c2onc(C)c2Cl)S(=O)(=O)c2ccc(OC)cc2)cc1	–	50.5	–	–	–	–
CCc1ccc(C(O)c2ncc(-c3ccccc3C(F)(F)F)[nH]2)cc1 (stereo not drawn)	·	·	·	·	·	–
O=C(O)C(c1ccccc1)C1(O)CCCC1 (stereo not drawn)	–	97	–	–	–	–
CCOC(=O)c1cc(C#N)c(N2CCN(c3ccccn3)CC2)nc1-c1ccccc1	–	54	–	–	–	–
COc1cc(/C=c2\s/c(=C(/C#N)C(=O)N3CCCC3)n(-c3ccccc3)c2=O)ccc1O	–	–	–	–	67	–
COc1cc(/C=C2\C(=O)N(c3ccc(NC(C)=O)cc3)N=C2c2ccccc2)ccc1O	–	68	–	–	–	–
Cc1cnc(NC(=O)CSc2nnc(N)s2)s1	–	–	–	-8.0	–	–
CCCc1cc(=O)oc2cc(C)cc(OCC(=O)Nc3ccc(CN4CCOCC4)cc3)c12	–	–	–	–	–	–
Fc1cccc(NC(=S)N2CCn3cccc3C2c2cccnc2)c1 (stereo not drawn)	–	–	–	–	–	–
O=C(c1cccs1)N1N=C(c2ccccc2)CC1c1ccccc1O (stereo not drawn)	–	–	–	–	–	–
O=C(Cc1c(O)c2ccccc2[nH]c1=O)OC1CCCCC1	–	67	–	–	–	–
Cc1nnc(NC(=O)c2sc3nc(-c4cccs4)cc(C(F)(F)F)c3c2N)s1	–	–	–	–	213	–
CCOC(=O)Cn1nnnc1CN(Cc1cccs1)Cc1cc2cc(C)ccc2[nH]c1=O	–	–	–	–	–	–
O=C1OCCC1=COCCCCCOC=C1CCOC1=O	·	–	·	·	–	–
CN(C)c1cccc(C(=O)OCC(=O)Nc2ccccc2Sc2ccccc2)c1	–	62	–	–	–	–
CCN1CCc2c(sc(NC(=O)c3ccc(S(=O)(=O)N4CCCCCC4)cc3)c2C(=O)NC)C1	–	–	–	–	–	–
CCOc1ccc(S(=O)(=O)N(CC)CC(=O)NC2CC2)cc1	–	–	–	–	–	–
COc1ccccc1/C=C/C(=O)N1CCOCC1	–	85	–	–	–	–
CC(=O)c1cc(C#N)c(N2CCN(c3ccccc3)CC2)nc1C	–	–	–	–	–	–
